# Screens from PubChem.
# Only some compounds are listed: those with a hit (about 10% of all), similar ones and a draw of the others.
# HP1b chromo inh = inhibitors of HP1-beta chromodomain binding to methylated histone tails; P83916; Potency, µM (top dose mostly 114 µM), without a hit: at the highest dose activity change, negative = inhibition, hits mostly inhibitors; AID 540317; AlphaScreen HP1-beta / biotin-H3K9me3 peptide binding; 390,000 compounds, 0.56% hits; also: nearly all actives have a fitted effect of over 70% in size
# Target sequence (P83916 whole entry, looked up): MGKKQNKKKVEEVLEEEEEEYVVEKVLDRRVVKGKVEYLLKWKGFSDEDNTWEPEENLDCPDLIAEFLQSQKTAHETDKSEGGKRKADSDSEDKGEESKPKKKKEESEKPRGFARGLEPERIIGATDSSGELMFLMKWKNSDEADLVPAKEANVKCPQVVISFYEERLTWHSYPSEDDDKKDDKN
#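 AlphaScreen: HP1-beta (50 nM) preformed 30 min with biotin-H3(1-18)K9me3 peptide (50 nM) in PBS pH 7.4, 0.01% Tween-20. Compound added for 30 min at RT, then streptavidin donor/nickel chelate acceptor beads (10 ug/mL) for 30 min.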
# G9a block = blocks human histone lysine methyltransferase G9a; 350,000 compounds, 8.8% hits; Potency, µM (titrated, usually from 102 µM), without a hit: at the top dose activity, negative = inhibition, actives largely listed as inhibitors; AID 504332; G9a H3K9 monomethylation, AlphaScreen, 2 h; also: % is scaled to controls: 0 for no effect and ±100 for the full control effect; nearly all actives have a fitted effect of over 75% in size
# Target sequence (Q96KQ7 913-1193 limits assumed): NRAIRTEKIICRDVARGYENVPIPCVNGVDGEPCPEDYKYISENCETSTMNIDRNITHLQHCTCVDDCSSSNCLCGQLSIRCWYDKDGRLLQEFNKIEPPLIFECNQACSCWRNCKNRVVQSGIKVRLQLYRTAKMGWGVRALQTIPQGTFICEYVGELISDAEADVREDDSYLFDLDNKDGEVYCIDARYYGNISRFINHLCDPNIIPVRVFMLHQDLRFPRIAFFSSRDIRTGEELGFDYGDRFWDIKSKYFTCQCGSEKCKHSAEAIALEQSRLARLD
#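 Signal arises when biotinylated H3K9 peptide, once monomethylated, bridges streptavidin donor and antibody-captured acceptor beads. Enzyme at 20 nM was preincubated 15 min with test compounds; peptide 500 nM and SAM 20 uM then reacted for 2 h.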
# GLS inhibitor = inhibitors of human glutaminase (GLS); O94925; GLS enzymatic activity, qHTS titration; Potency, µM (series often up to 45.5 µM), without a hit: at the highest dose activity change, negative = inhibition, hits mostly inhibitors; 410,000 compounds, 0.21% hits; also: % is scaled to controls: 0 for no effect and ±100 for the full control effect
#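 hKGA in 45 mM KH2PO4 pH 8.2, 0.02% Tween-20 with pin-transferred compounds; 1 mM L-glutamine (stock) plus glutamate oxidase/HRP/Amplex Red coupling added. Fluorescence read initially and after 30 min at RT.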
# JMJD2A Tudor = JMJD2A Tudor domain (human) inhibition; AlphaScreen JMJD2A-Tudor / H3K4me3 peptide binding; Potency, µM (top dose mostly 114 µM), for the others: at the highest dose activity change, negative = inhibition, hits mostly inhibitors; 390,000 compounds, 4.4% hits; O75164; also: % is scaled to controls: 0 for no effect and ±100 for the full control effect; nearly all actives have a fitted effect of over 50% in size
# BAZ2B block = blocks human BAZ2B; 360,000 compounds, 4.4% hits; Potency, µM (highest dose often 114 µM), inactives show at the top dose activity change, negative = inhibition, most hits filed as inhibitors; Q9UIF8; AlphaScreen BAZ2B-H3K14Ac peptide displacement; also: % is scaled to controls: 0 for no effect and ±100 for the full control effect; nearly all actives have a fitted effect of over 60% in size
#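 BAZ2B 50 nM plus b-H3(5-23)K14Ac 50 nM, PBS pH 7.4/0.01% Tween-20, 30 min RT; compound added (max 110 uM), 30 min RT; streptavidin donor/Ni-chelate acceptor beads 10 ug/mL final, 20 min dark; AlphaScreen read.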
# Starred values were filed as active, the others as inactive; ? = inconclusive; / = no result given; [ ] = another dose, or the depositor's remark. Calls follow the shape of the dose curve; as a rule, active = well fitted curve in the direction sought with a large enough effect; inconclusive = small, poorly fitted or top-dose-only effect, or another doubt; inactive = no such curve, though single readings can be large; an effect the other way counts as inactive or inconclusive. Potency is read from the fitted curve at half-maximal effect.
SMILES,HP1b chromo inh,G9a block,GLS inhibitor,JMJD2A Tudor,BAZ2B block
CCOC(=O)N1CCN(C2CCCN(C(=O)c3ccccc3C(F)(F)F)C2)CC1 (stereo unspecified),35%,71µM*,-3%,-10%,-27%
Cc1c(Cl)cccc1NC(=O)CSc1ncccc1C(=O)Oc1ccccc1Cl,21%,-4%[59 µM],9%,-2%,1%
CCCNC(=O)C1(C)CCN(CCOc2ccc(Cl)cc2)C1 (stereo unspecified),/,/,14%,/,/
C[N+]1(C2CCC3CCC2C3O)CCCC1 (stereo unspecified),27%,11µM*,0%,4%,50µM*
Cc1ccc2c(c1)cc1c(=O)n(CC(=O)NCc3ccco3)nc(C)n12,3%,10%[59 µM],-11%,-16%,2%
CCN(C(=O)CSc1nc(-c2ccccc2)cn1N)c1c(N)n(Cc2ccccc2)c(=O)[nH]c1=O,19%,?,17%,-11%,-4%
CN(CC(=O)Nc1ccc(F)c(F)c1F)C(=O)C1CCCN1C(=O)c1cccs1 (stereo unspecified),/,/,5%,/,/
O=C(Cc1n[nH]c(=O)c2ccccc12)Nc1cc(C(F)(F)F)ccc1-n1cncn1,14%,35µM*,2%,-13%,6%
Nc1ccc(NC(=O)c2ccc(C(=O)Nc3ccc(N)cc3)cc2)cc1,200%,58%,2%,56µM*,71µM*
O=C(COC(=O)CCOc1ccccc1)NCc1ccco1,?,?,-8%,40µM*,32µM*
O=C(CN1C(=O)/C(=C\c2cccc(Br)c2)Oc2ccccc21)NCCCN1CCOCC1,58%,17%[59 µM],20%,45µM*,-6%
Cc1cccc(NC(=O)CSC2=NN3CCCC(=O)N=C3S2)c1C,2%,4%,-11%,?,50µM*
CCC1CCCCN1CCn1c(=S)[nH]c2cc(OC)c(OC)cc2c1=O (stereo unspecified),26%,50µM*,-4%,?,-4%
CCCSc1nc2c([nH]1)c(=O)n(C)c(=S)n2C,27%,/,19%,-19%,/
Cc1ccc(NC(=O)c2cc3c(=O)[nH]c4ccccc4c3n2C)cc1F,14%,-22%[59 µM],-11%,?,/
FC(F)(F)c1ccc(/C=N/n2c(C3CCCCC3)n[nH]c2=S)cc1,7%,50µM*,1%,?,-26%
Cc1ccc(NC(=O)C2(C)CCN2Cc2cccc3c2OCO3)cc1O (stereo unspecified),/,/,25%,/,/
CCN(CC)C(=O)c1sc(NC(=O)c2ccc3c(c2)OCO3)c(C(N)=O)c1C,14%,/,0%,6%,-10%
CCC(CC)N1CCN(C(=O)c2cc(OC)c(OC)c(OC)c2)CC1,?,/,8%,50µM*,?
O=C(Cn1ncc2c1-c1ccccc1OC2)N1CCN(Cc2ccc3c(c2)OCO3)CC1,12%,16µM*,1%,-24%,-2%
C=CCN1C(c2cccc(C(F)(F)F)c2)=CS/C1=C(/C#N)c1nnc(N2CCOCC2)n1-c1ccccc1,0%,79µM*,1%,50µM*,50µM*
COc1cccc(-c2cn(-c3cccc(C(F)(F)F)c3)c(=S)[nH]2)c1,21%,23%[0.501 µM],-25%,-9%,-24%
C=CCN1C(C(=O)c2ccccc2)=C(OC(=O)COc2ccccc2)c2ccccc2S1(=O)=O,-1%,?,20%,20µM*,?
CSC1=C(C#N)C(c2ccc(C(C)C)cc2)CC(=O)N1 (stereo unspecified),21%,?,2%,-17%,-1%
